Most compounds without a hit are left out; they make up all but 6% or so of the library.
D1 antag – antagonists of human D1 dopamine receptor | HEK293 TREx D1 cells, calcium flux, dopamine EC80; stronger effect = lower value | activity change, negative = inhibition, % at 10 µM | actives 3.2% (n = 360,000); in the data active = activity change below about -30%; also: % is scaled to controls: 0 for no effect and ±100 for the full control effect
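After overnight tetracycline induction at 30 C, force-coupled D1 HEK293 cells took up a no-wash calcium dye at room temperature. Compounds were added and monitored 180 s, and the response to EC80 dopamine was then recorded.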
D1 agonist – activates the human D1 dopamine receptor; HEK293 T-REx D1 cells, calcium flux, agonist mode; P21728; AID 504660; actives 1% (n = 360,000); activation, % at 2 µM; in the data active = activation above about 30%; also: 0% is about no effect
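Agonism was scored from calcium flux recorded over 180 s (1 read/s) after pintool compound addition, following a 10-cycle baseline. Cells were inducible force-coupled HEK293 TREx D1, plated overnight at 30 C and loaded with no-wash calcium dye.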
DRD3 antagonist – D3 dopamine receptor (human) antagonism | D3R cells, DiscoveRx beta-arrestin luminescence, antagonist mode; stronger effect = lower value | P35462 | AID 652054 | max response, negative = inhibition, % | actives 2.5% (n = 360,000); in the data active = max response below about -50%; inconclusive = no clear call, values can overlap the other calls; also: % is scaled to controls: 0 for no effect and ±100 for the full control effect
Target sequence (P35462 whole entry, looked up): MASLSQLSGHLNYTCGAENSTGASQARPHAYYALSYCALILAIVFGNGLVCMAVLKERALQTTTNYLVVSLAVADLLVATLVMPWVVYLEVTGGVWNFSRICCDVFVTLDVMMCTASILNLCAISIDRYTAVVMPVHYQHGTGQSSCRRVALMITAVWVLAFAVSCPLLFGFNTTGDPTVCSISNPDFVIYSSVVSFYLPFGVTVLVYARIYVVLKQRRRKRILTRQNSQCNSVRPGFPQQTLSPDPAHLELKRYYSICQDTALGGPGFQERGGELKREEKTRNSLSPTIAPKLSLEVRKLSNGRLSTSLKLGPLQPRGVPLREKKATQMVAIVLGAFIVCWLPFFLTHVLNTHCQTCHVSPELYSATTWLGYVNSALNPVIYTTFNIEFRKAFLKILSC
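Cells expressing the human receptor were seeded at 1500 cells/well, incubated overnight at 37 degrees C in 5% CO2, then exposed to library compounds with dopamine controls for 90 minutes at 37 degrees C before luminescent detection.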
D3 ag – D3 dopamine receptor (human) agonism; P35462; D3R DiscoveRx beta-arrestin cells, luminescence, 90 min; max activation, %; actives 0.58% (n = 410,000); AID 652048; in the data active = max activation above about 30%; also: 0% is about no effect
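Cells at 1500/well, incubated overnight, then treated with pinned compounds (dopamine as control) for 90 min at 37 degrees C. DiscoveRx reagent added for 30 - 60 minutes at room temperature; luminescence read.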
D1 potentiator – human D1 dopamine receptor positive modulation. actives 0.036% (n = 360,000). HEK293 TREx D1 cells, calcium flux, dopamine EC20 potentiation. potentiation, % at 10 µM; in the data active = potentiation above about 30%; also: 0% is about no effect
* = called active by the depositor; ? = inconclusive; / = no result given; ! = not confirmed by another sample.

SMILES	D1 antag	D1 agonist	DRD3 antagonist	D3 ag	D1 potentiator
COc1ccc(CC(=O)Nc2cccc(-c3ccc4nnc(C)n4n3)c2)cc1	5	3	4	8	1
C=CCn1c(C(C)NC(=O)C(C)(C)C)nc2ccccc21 (stereo unspecified)	-4	-3	-52*	16	4
CCOC(=O)C1CCN(Cc2ccc(O)c3ncccc23)CC1	-42*	0	-93*	-19	-1
COc1cccc(OC)c1OCCCCCCN1CCN(C)CC1	3	2	4	1	-6
O=C1c2cccc3c([N+](=O)[O-])ccc(c23)C(=O)N1Cc1cccnc1	-40*	13	-26	-21	2
COc1cccc(NC(=O)[C@H](NC(=O)[C@@H]2Cc3ccccc3CN2)c2ccccc2)c1	1	9	-92*	-18	1
Cc1cc2oc(C(=O)Nc3ccc(S(=O)(=O)N(C)c4ccccc4)cc3)cc(=O)c2cc1C	-27	1	/	7	1
COc1ccc(/C=C/C(=O)c2ccccc2)cc1Cn1nnc2ccccc21	-31*	3	5	-3	-2
O=C(NNC(=O)c1ccc(NC(=O)c2ccccc2)cc1)Nc1ccccc1	-5	9	-4	-2	-3
COc1cc(CN2CCC(C)CC2)ccc1OCc1ccccc1	6	11	?	-25	3
CCOc1ccc(OCC)c(NC(=O)C2CCN(S(=O)(=O)c3ccc4c(c3)CC(C)N4C(C)=O)CC2)c1 (stereo unspecified)	-35*!	1	-11	2	6
CCc1cc(Br)ccc1N1C(=O)C2CC=CCC2C1=O (stereo unspecified)	-41*	8	9	0	-9
CCc1ccc(C(c2ccc(CC)cc2)C(Cl)Cl)cc1	/	7	-110*	0	5
Cc1cc(NC(=O)COC(=O)C2CC2)ccc1Br	3	1	-2	2	-1
O=C(NCc1ccccc1)C(=O)NCC(c1ccco1)N1CCOCC1 (stereo unspecified)	-8	3	24	12	3
Cc1cn([C@H]2C[C@H](O)[C@@H](/C=C/C(=O)NCCC(C)C)O2)c(=O)[nH]c1=O	/	/	-18	1	/
CC1CN(C(=O)COC(=O)c2ccccc2O)CC(C)O1 (stereo unspecified)	16	1	-12	-10	-3
Cc1ccc(S(=O)(=O)N2CCOC2CNC(=O)C(=O)NCc2ccc(Cl)cc2)cc1 (stereo unspecified)	-6	6	7	0	-3
CCOC(=O)C1CCCN(CCC(=O)Nc2cccc(C)c2)C1 (stereo unspecified)	-38*!	5	-10	-7	-7
Cc1ccc(-c2nc(SCCOc3ccccc3C)n3[nH]c(=O)cc3n2)cc1	7	2	/	-11	-6
CCCCC[C@H](O)/C=C/[C@H]1CCC(=O)[C@@H]1CCCCCCC(=O)N1CCCCC1CO (stereo partly specified)	-3	12	83	30*	-9
CCn1c(SC)nc2cc(S(=O)(=O)N3CCCCC3)ccc21	-1	1	-27	-2	-2
CCc1nc(SCCO)c2oc3ccccc3c2n1	-2	2	-24	0	0
CC(C)=CCc1c2c(c3occ(-c4ccc(O)cc4)c(=O)c3c1O)C=CC(C)(C)O2	5	0	36	69*	3
Cc1[nH]c2ccc(-c3n[nH]c(=S)n3Cc3ccccc3)cc2c1C	-32*	7	-3	-5	-6
SMILES	D1 antag	D1 agonist	DRD3 antagonist	D3 ag	D1 potentiator
O=C(CN1CCC(N2CCCCC2)CC1)N1CCCc2ccccc21	-9	3	-76*	-7	0
CNC(=O)c1nnsc1S(=O)c1ccc(Cl)cc1 (stereo unspecified)	2	2	-55*	-22	4
CC(C)Cn1nc(NC(=O)c2cccc(Cl)c2)c2cc3ccccc3nc21	-13	6	/	-9	-2
CCOC(=O)CN1C(=O)S/C(=C/c2ccco2)C1=O	-12	2	4	4	-5
O=S(=O)(c1cccc(C(F)(F)F)c1)N(CCCN1CCOCC1)Cc1cccs1	-15	7	-80*!	-19	-9
COc1ccc(OC)c(CNc2nc3ccccc3n2CCN2CCCCC2)c1	-19	11	?	-46	-8
COc1ccc2c(CNCc3ccco3)c(C(=O)O)n(Cc3ccc(F)cc3Cl)c2c1	9	0	/	-22	2
Cc1cc(C(=O)COC(=O)c2ccc[nH]c2=O)c(C)n1-c1ccccc1	-6	-2	-23	9	-1
O=C(NCc1ccc2c(c1)CCN2C(=O)c1ccc(Cl)cc1)c1cccc(F)c1	-4	-1	/	2	-4
Cc1ccc(NC(=O)Cn2cc(S(=O)(=O)N3CCN(c4ccccc4F)CC3)c3ccccc3c2=O)cc1F	10	5	/	4	3
COc1ccc(Nc2nnc(-n3nc(C)cc3C)c3ccccc23)cc1	3	0	/	-6	-1
NC(=O)CN1CCN(c2cccc(Cl)c2)CC1	20	8	1	7	-3
COc1ccc(Cl)cc1NC(=O)c1cc(S(=O)(=O)N(C)Cc2ccccc2)ccc1F	4	-1	/	10	0
Cc1ccccc1C1CCCN(C(=O)c2cc(COc3c(F)cccc3F)on2)C1 (stereo unspecified)	-33*	16	6	3	-6
O=C1NC[C@@H](CCCCN2C[C@H](Cc3ccccc3)N(Cc3ccccc3)C(=O)C2=O)N(CC2CCCCC2)C1=O	/	/	-22	-9	/
O=C(C=Cc1ccccc1)CC(c1ccccc1)N1CCOCC1 (stereo unspecified)	/	/	-72*	-21	/
O=C(NCc1ccccc1)c1cccc(COc2ccc(Cl)cc2)c1	0	38*	-8	-1	-8
O=C1C=CC2(C=C1)O[C@H](Cc1ccccc1)[C@@H](Cc1ccccc1)O2	/	/	-109*	-30	/
Cc1cc(C)n(S(=O)(=O)c2ccccc2[N+](=O)[O-])n1	-56*	5	-10	-6	2
COc1ccc(Br)cc1CN(C)CC(=O)NCc1ccc(F)cc1	1	0	-25	-21	-2
CCOC(=O)CSc1nc2ccc(NC(=O)c3ccccc3F)cc2s1	-12	3	/	5	0
CCOC(=O)c1c(-c2ccc(C)cc2)csc1NC(=O)/C(C#N)=C/c1ccc(O)c(OC)c1	2	111*	-4	1	5
COc1ccc(-c2ccc3oc(-c4ccc(OC)cc4)c(-c4ccc(OC)cc4)c3c2)cc1	/	/	15	72*	/
COc1ccc(CN2CCc3ccccc3C2)c(OC)c1OC	19	4	-75*	-30	5
CC1CCN(S(=O)(=O)c2ccc3c(c2)C(Cl)(Cl)C(=O)N3)CC1	/	/	-70*	-6	/
Cc1cc(C)c(OCC(O)CN2CCN(c3ccccn3)CC2)c(C)c1 (stereo unspecified)	-8	4	0	106*	-14
CN1C(c2ccc(F)cc2)=CS/C1=C(/C#N)c1nnc(N2CCOCC2)n1-c1ccccc1	26	3	-12	-6	1
CCOC(=O)C(C)Sc1ccc2nnc(-c3ccc(F)cc3)n2n1 (stereo unspecified)	-3	0	15	35*	2
